Potency and activity change, negative = cytotoxicity data for 40 compounds are collected here from PubChem BioAssay (Tox21).

Results filed as inconclusive are left out. Entries that show only a call come without a potency. A number with no mark means an inactive call. Calls of active or inactive are those of the source. The call rests on the fitted dose curve; in most records, active means well fitted cell-killing curve with a large enough effect in the repeat runs; inconclusive means weak or mixed curves, or effect the other way; inactive means no such curve, though single readings can be large or run the other way.

A short description of the test: qHTS assay to identify small molecule antagonists of the peroxisome proliferator-activated receptor gamma (PPARg) signaling pathway - cell viability counter screen (AID 743194). Further: nearly all actives have a fitted effect of over 55% in size. To be noted: PPARg-bla HEK293H viability, CellTiter-Glo luminescence, 17 h, co-treated with 50 nM rosiglitazone; series mostly up to 62.6 µM. The source says: U.S. Tox21 Program National Center for Advancing Translational Sciences [NCATS] NIH Chemical Genomics Center [NCGC] U.S. Environmental Protection Agency [EPA] National Institutes of Environmental Health Sciences [NIEHS] National Toxicology Program [NTP] U.S. Food and Drug Administration [FDA] Tox21 Assay Overview: The peroxisome proliferator-activated receptors (PPARs) are lipid-activated transcription factors of the nuclear receptor superfamily with three distinct subtypes namely PPAR alpha, PPAR delta (also called PPAR beta) and PPAR gamma (PPARg). All these subtypes heterodimerize with Retinoid X receptor (RXR) and these heterodimers regulate transcription of various genes. PPAR-gamma receptor (glitazone receptor) is involved in the regulation of glucose and lipid metabolism. To identify the compounds that activate PPAR-gamma signaling, GeneBLAzer PPAR gamma UAS-bla HEK293H cell line (Invitrogen, Carlsbad, CA, USA) containing a beta-lactamase reporter gene under the control of an Upstream Activator Sequence (UAS) was used to screen the Tox21 compound library. The cytotoxicity of the Tox21 compound library against the PPARg-bla cell line was tested in parallel by measuring the cell viability using CellTiter-Glo assay in the same wells.
Tox21 Assay Protocol Summary: PPARg-bla cells were dispensed at 3000 cells/5uL/well in 1536-well black wall/clear bottom plates using a Multidrop Combi (Thermo Fisher Scientific, Waltham, MA) dispenser. After the assay plates were incubated at 37 C and 5% CO2 for 5 h, 23 nL of compounds dissolved in DMSO, positive controls or DMSO only was transferred to the assay plate by a Pintool station (Kalypsys, San Diego, CA), followed by addition of 1ul Rosiglitazone (50 nM, final concentration in the wells). The assay plates were incubated at 37 C for 17 h, and then 1 uL of LiveBLAzerTM B/G FRET substrate was added using a Bioraptr Flying Reagent Dispenser (FRD) workstation (Beckman Coulter, Indianapolis, IN, USA). The assay plates were incubated at room temperature for 1 h and fluorescence intensity was measured by an Envision plate reader (PerkinElmer, Shelton, CT). For cell viability readout that measures cytotoxicity, 4 ul/well of CellTiter-Glo reagent was added into the assay plates using a Flying Reagent Dispenser. After 30 min incubation at room temperature, the luminescence intensity in the plates was measured using a ViewLux plate reader (PerkinElmer).
In general terms: In qHTS, concentration-response curves come from the screen itself.
With `O=C1CCN(c2ccccc2)N1`, the Potency entry was “inactive”.
As for `C1CSCCS1`, the Potency entry is “inactive”.
With `CCCCNc1ccc(C(=O)OCCN(CC)CC)cc1`, the Potency entry was “inactive”.
As for `CC(=O)N[C@@H](CC(C)C)C(=O)O`, the Potency result was “inactive”.
`CCC/C=C/CO`: the Potency entry is “inactive”.
Consider `CC(C)CCCCCCc1ccc(OCCOCCO)cc1`, for which the Potency result was “inactive”.
Take `OCCN(CCO)CCN(CCO)CCO`: the Potency result is “inactive”.
Same read-out and setting: the entry for `C[C@@H](N)C(=O)O` is “inactive”.
For `CCOC(=O)C(Br)c1ccccc1` (stereo not given), the Potency result was “inactive”.
Turning to `CN(C)C(=O)NC1(c2ccccc2)CCN(CCC[C@]2(c3ccc(Cl)c(Cl)c3)CCCN(C(=O)c3ccccc3)C2)CC1`, the Potency result is “inactive”.
Still for that read-out and setting: the entry for `CCCCCOc1ccc(C2SC(=O)NC2=O)cc1OCC` (stereo not given) is “inactive”; for `Cc1nnc(SCC2=C(C(=O)O)N3C(=O)[C@@H](NC(=O)Cn4cnnn4)[C@H]3SC2)s1` it is “inactive”; for `Cc1c[nH]c(=S)[nH]c1=O` it is “inactive”.
Take `O=C1CCCc2ccccc21`: the Potency entry is “inactive”.
Regarding `CC(=O)OC(C)OC(C)=O`, the Potency result was “inactive”.
Still for that read-out and setting: the entry for `CCOC(=O)c1cc(=O)c2c(OCC(COc3cccc4oc(C(=O)OCC)cc(=O)c34)OC(=O)[C@@H](N)CCCCN)cccc2o1` is “inactive”.
With `CN1[C@@H]2CC[C@H]1CC(OC(=O)c1c[nH]c3ccccc13)C2` (stereo not given in full), the Potency entry is “inactive”.
`Cc1ccccc1C(=O)Nc1ccc(C(=O)N2CCCC(O)c3cc(Cl)ccc32)c(C)c1` (stereo not given): the Potency entry is “inactive”.
On to `CN1CCN(C2=Nc3cc(F)ccc3Cc3ccccc32)CC1`, for which the Potency entry is “inactive”.
For the compound `CCCCCCC`, the Potency entry is “inactive”.
With `C1CCOC1`, the Potency entry was “inactive”.
For `O=C(O)c1ccccc1Nc1cc(Cl)ccc1C(=O)O`, the Potency entry is “inactive”.
For the compound `CCCCCCCCCC/C=C/C#N`, the Potency result was “inactive”.
`CCCCN1C[C@H](O)[C@@H](O)[C@H](O)[C@H]1CO`: the Potency entry was “inactive”.
Turning to `CCOc1ccc(NS(=O)(=O)c2ccc(N)cc2)nn1`, the Potency result was “inactive”.
Take `CN1CCN(C2=Nc3ccccc3Oc3ccc(Cl)cc32)CC1`: the Potency entry was “inactive”.
For the compound `NC(Cc1ccc(F)cc1)C(=O)O` (stereo not given), the activity change, negative = cytotoxicity is -1.09% [at 5.95 µM].
In the case of `CC(C)(C)C1CCCCC1=O` (stereo not given), the Potency entry is “inactive”.
Regarding `CN(C)Cc1ccccc1`, the Potency entry was “inactive”.
On the same count and under the same terms, the entry for `CC(Oc1c(Cl)cccc1Cl)C1=NCCN1` (stereo not given) is “inactive”; for `CC(C)O` it is “inactive”; for `CCC(=O)Nc1ccc(O)cc1` it is “inactive”.
Turning to `CCN(O)CC`, the Potency entry was “inactive”.
Take `CCCNC(C)C(=O)Nc1c(C)csc1C(=O)OC` (stereo not given): the Potency entry is “inactive”.
On to `CCCCC(=O)O[C@]1(C(=O)CO)[C@H](C)C[C@H]2[C@@H]3CCC4=CC(=O)C=C[C@]4(C)[C@@]3(F)[C@@H](O)C[C@@]21C`, for which the Potency result was “inactive”.
On to `N#CSCC(=O)O`, for which the Potency result was “inactive”.
Regarding `CN(CCCN1c2ccccc2CCc2ccccc21)CC(=O)c1ccc(Cl)cc1`, the Potency entry was “inactive”.
With `CN(C)CC[C@@H](c1ccc(Cl)cc1)c1ccccn1`, the Potency result is “inactive”.
Same read-out and setting: the entry for `COC(=O)N[C@H](C(=O)N[C@@H](Cc1ccccc1)[C@@H](O)CN(Cc1ccc(-c2ccccn2)cc1)NC(=O)[C@@H](NC(=O)OC)C(C)(C)C)C(C)(C)C` is “inactive”.
Consider `Cc1c(-c2ccccc2)oc2c(C(=O)OCCN3CCCCC3)cccc2c1=O`, for which the Potency result is “inactive”.
